Assay results from the supplement of paper PMC6555819.

Legend:
Assay in all cases: PBM binding z-score (relative to random genomic background probes); higher = stronger binding; sequences stand for … in GC…GCGATTGACAGCGTAGAATGAAGG
[1] = tested on: RARb homodimer (NR concentration 270 nM)
How it was run: (§1)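 Binding buffer was PBS pH 7.4 with 2% milk, 0.02% Triton X-100, 1 mM DTT, 0.2 mg/mL BSA and 0.4 mg/ml salmon testes DNA. In it, ligand-free nuclear receptor dimers were incubated 1 h on custom Agilent 4×180K protein-binding microarrays carrying double-stranded probes. Antibodies against each partner (one per run) detected binding, and z-scores were calculated against random background probes after regression normalization of scanned fluorescence.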

[2] = tested on: RARg:RXRa (NR concentration 270 nM, RXRa partner concentration 90 nM)
How it was run: as §1

[3] = tested on: RARg homodimer (NR concentration 270 nM)
How it was run: as §1

[4] = tested on: RXRa DBDmut IVT, anti-RXR (DBD mutation: RXRa K156A/R161A, NR concentration 90 nM)
How it was run: as §1

[5] = tested on: RXRa homodimer (NR concentration 180 nM)
How it was run: as §1

[6] = tested on: THRa:RXRa (NR concentration 90 nM, RXRa partner concentration 90 nM)
How it was run: as §1

[7] = tested on: THRa homodimer (NR concentration 90 nM)
How it was run: as §1

[8] = tested on: VDR homodimer (NR concentration 270 nM)
How it was run: as §1

Sequence	PBM binding z-score [1]	PBM binding z-score [2]	PBM binding z-score [3]	PBM binding z-score [4]	PBM binding z-score [5]	PBM binding z-score [6]	PBM binding z-score [7]	PBM binding z-score [8]
ATACCAAGGTGGTCGTGAGGTCGTTGATACTAAC	1.63	1.25	0.566	0.422	1.53	3.02	2.64	3.47
TGTTGTAGATCAAGCAGGTTAAGAAAGCCTGAGT	0.0369	-0.0637	0.062	-1.02	-0.024	0.0864	-0.545	-0.058
ATCGAAAGGTAGAGGTGAGTATAGAGAAAGGGAA	1.19	0.75	1.07	-0.488	0.652	0.94	0.25	0.0183
CCAGACAGGTGAGAAGGTAAGTCAGCCTCGATTA	0.641	0.215	0.357	0.0817	0.216	0.3	0.145	-0.136
TTACCAAGGTGAGCTGAGGTGGTTGATCCAACTC	-0.15	0.00376	-0.00239	-0.813	0.0948	2.98	-0.0561	-0.641
CGTCAAAGTTGAAGGTAACGTAACAGAAAGCAGC	0.588	0.945	1.11	0.128	0.848	0.402	-0.078	-0.0561
CAAACTAGGTCAGGAAAGGTCAAAGTCGAATGAC	5.66	6.84	7.48	1.51	6.81	4.74	1.62	3.13
CCTACTGGGCCATAAGGTCATTGATATCAACGTT	3.91	3.77	3.15	1.01	3.28	4.14	4.56	2.93
TCTTGTAGATTAACAGGAGGTTAAGAAAGATCGA	0.36	0.787	0.386	0.566	1.05	1.03	-0.287	0.0136
TCATAGAGGTAAAGGTGAAAGTCGAACGATATGA	1.69	1.9	1.52	0.528	2.39	1.67	-0.473	-0.362
GCTTGTAGATTAAGGTTAAGAAAGACTAAGCTAA	0.241	0.49	0.267	0.113	0.645	2.08	0.778	-0.232
TCATATAGGTAATAGAGGTGAAAGTCGGCATCTA	1.33	1.08	0.999	2.14	1.68	1.91	0.432	0.435
GGAACGAGGGCAAGTCGATAGCAGAGTTTGATGG	1.18	1.36	2	1.89	0.701	0.983	-0.0774	1.08
GCTCCTAGGTCAACTGATGGTCAGCTAAAGCTCG	3.8	5.76	5.88	2.02	3.77	3.15	1.7	0.601
ATATGTAGGTTACATCCGGGTCATTCAGGCTATG	3.04	3.77	2.17	1.01	3.39	3.75	2.57	2.83
GGAACGACGGCAAGTTGATAGCAGAGTTTGATGG	-0.7	-0.136	-0.0502	-0.124	-0.0735	-0.769	-1.02	-0.205
AGTCGAAGTTCAGGACGAGGTAACGTAAAGCACG	1.36	2.55	1.89	1.42	1.28	3.25	1.62	0.996
CCTACCGGGCCATCAGGTCATTGATATCAACGTT	2.68	2.12	2.18	-0.283	1.28	3.19	3.37	1.78
CGAACTAGGTCATCCATGACAGTGAATACATTGA	2.92	4	4.72	2.04	2.97	2.84	0.683	1.17
CCCGAAAGGTCGGTTGAGGTGAGTATACGGATAA	2.61	2.9	3	0.858	2.41	4.99	1.8	0.636
CTCGAAAGGTCGGTTGCGGTGAGTATACGGATAA	1.91	2.44	2.59	1.06	2.06	3.27	-0.0628	0.294
CCTGACAGGTGAAAGGTAACTCAGTCTGGTACGC	0.705	1.41	0.684	-0.145	1.95	0.905	-0.332	-0.107
CCTCGGAGGACAACAGGAGATCAGAGCTGCCAGA	0.118	0.145	0.783	0.248	-0.305	0.396	-0.247	-0.168
TTACCAAGTTGAAGGTCGTTGATCCCTCTGTAGA	1.15	0.339	0.342	1.07	1.2	1.26	0.0178	1.49
ATATGTAGGTTACATCCGGGTCATTCGGGCTATG	2.99	3.7	2.26	1.22	3.01	3.69	2.36	3.19
TCATATAGGTAAAAGGTGAATGTCGGTGTGGTAA	1.88	1.75	1.04	1.81	2.85	1.5	0.686	0.531
CCTTACGGTTCAAGGTTATAGCACGGGTGGTACG	1.39	1.69	1.21	2.6	2.38	2.15	1.41	3.31
CCTTACGGGTCACTGTCAGGTTATAGCATTTGGA	3.14	5.51	4.38	1.75	4.49	3.83	0.905	1.41
